Reference: PubChem BioAssay (EPA / NIEHS)
Where “and” joins values, the source holds several entries; their conditions need not be identical. Equal entries are not always repeated. A structure can be active in one record and inactive in another. Calls of active or inactive are those of the source. How the source made its calls: active means hit-call score of the fitted dose curve at least 0.9, where 1 is the maximum; inactive means score below 0.9.

Tests used:
[1] = read-out: Decorin, DCN (gene 1634); assay: BSK_MyoF_Decorin: BioMAP Diversity Plus: MyoF Assay for Decorin Biomarker Activity (AID 2284265); conditions: primary human lung fibroblasts
Summary of the method: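 Decorin protein was quantified by ELISA 24 h after chemical addition to primary human lung fibroblasts and analysed as increase over DMSO. Cytotoxicity was tracked in parallel cultures by SRB total-protein staining read at 560 nm.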

[2] = BSK_MyoF_SRB: Viability Assessment in the BioMAP Diversity Plus: MyoF Assay (AID 2284267); conditions: primary human lung fibroblasts;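 further: total protein by SRB absorbance in parallel cultures as cytotoxicity measure; cells assessed 24 h after compound addition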
Summary of the method: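 Cytotoxicity in primary human lung fibroblasts is gauged by SRB total-protein staining 24 h after dosing, with DMSO as the negative control.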

[3] = read-out: Matrix Metallopeptidase 1 (MMP1), MMP1 (gene 4312); assay: BSK_MyoF_MMP1: BioMAP Diversity Plus: MyoF Assay for Matrix Metallopeptidase 1 (MMP1) Biomarker Activity (AID 2284268); conditions: primary human lung fibroblasts
Summary of the method: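 Human lung fibroblasts (MyoF system) exposed to chemical for 24 h in 96-well format; MMP1 biomarker quantified by ELISA, with activity fitted in the positive direction relative to DMSO baseline.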

[4] = read-out: TIMP metallopeptidase inhibitor 1 (TIMP1), TIMP1 (gene 7076); assay: BSK_MyoF_TIMP1: BioMAP Diversity Plus: MyoF Assay for TIMP metallopeptidase inhibitor 1 (TIMP1) Biomarker Activity (AID 2284269); conditions: primary human lung fibroblasts
Summary of the method: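 Primary human lung fibroblasts, MyoF multiplex system; chemical exposure 24 h; TIMP-1 by ELISA; positive fitting direction vs DMSO control.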

[5] = read-out: Intercellular Adhesion Molecule 1 (ICAM1), ICAM1 (gene 3383); assay: BSK_BE3C_ICAM1: BioMAP Diversity Plus: BE3C Assay for Intercellular Adhesion Molecule 1 (ICAM1) Biomarker Activity (AID 2284278); conditions: primary human bronchial epithelial cells
Summary of the method: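 Measured by ELISA: ICAM-1 expressed by primary human bronchial epithelial cells 24 h after compound treatment, with upward-direction fitting versus DMSO vehicle.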

[6] = read-out: Interferon-inducible T-cell alpha chemoattractant (ITAC), CXCL11 (gene 6373); assay: BSK_BE3C_ITAC: BioMAP Diversity Plus: BE3C Assay for Interferon-inducible T-cell alpha chemoattractant (ITAC) Biomarker Activity (AID 2284279); conditions: primary human bronchial epithelial cells
Summary of the method: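 Steps: dose human bronchial epithelial cells with chemical; incubate 24 h; measure I-TAC by ELISA; fit endpoint in positive direction against DMSO control. Cytotoxicity was checked in parallel cultures by SRB staining at harvest.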

[7] = read-out: Interleukin-8 (IL8), CXCL8 (gene 3576); assay: BSK_BE3C_IL8: BioMAP Diversity Plus: BE3C Assay for Interleukin-8 (IL8) Biomarker Activity (AID 2284280); conditions: primary human bronchial epithelial cells
Summary of the method: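 Primary human bronchial epithelial cells (BE3C system) exposed 24 h; IL-8 measured by ELISA and fitted in positive direction versus DMSO. Overt cytotoxicity assessed by SRB total-protein staining in parallel cultures.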

[8] = read-out: Epidermal growth factor receptor (EGFR), EGFR (gene 1956); assay: BSK_BE3C_EGFR: BioMAP Diversity Plus: BE3C Assay for Epidermal growth factor receptor (EGFR) Biomarker Activity (AID 2284281); conditions: primary human bronchial epithelial cells
Summary of the method: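 Human primary bronchial epithelial cells (BE3C system) dosed with chemicals; EGFR measured by ELISA at 24 h, fitted in the positive direction relative to DMSO. Cytotoxicity tracked in parallel cultures by SRB total-protein staining.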

[9] = read-out: KRT18 (gene 3875); assay: BSK_BE3C_Keratin818: BioMAP Diversity Plus: BE3C Assay for Keratin 818 Biomarker Activity (AID 2284282); conditions: primary human bronchial epithelial cells
Summary of the method: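 BE3C: human bronchial epithelial primary cells, 24 h exposure, Keratin 8/18 ELISA; DMSO = negative control/baseline; cytotoxicity by parallel SRB stain (0.1% SRB after 10% TCA fixation, 560 nm).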

Measured: AC50

C=C(C)C(=O)OCCCCCCCCCCCC
inactive: [1] | [2] | [3] | [4]

CCCCCCC=O
inactive: [1] | [2] | [3] | [4]

C=CC(=O)NCOCCCC
inactive: [1] | [2] | [3] | [4]

Oc1ccc(/C=C/c2cc(O)cc(O)c2)cc1
inactive: [1] | [2] | [3] | [4]

c1ccc2c(c1)[nH]c1ccccc12
inactive: [1] | [2] | [3] | [4]

COC(OC)(C(=O)c1ccccc1)c1ccccc1
inactive: [1] | [2] | [3] | [4]

Clc1cc(Cl)c(Cl)c(Cl)c1Cl
inactive: [1] | [4]
active: [2] 20 µM | [3] 23.2 µM

C=CCCCCCCCCC=O
inactive: [1] | [2] | [3] | [4]

CC(c1cc(C(C)(C)C)cc(C(C)(C)C)c1O)c1cc(C(C)(C)C)cc(C(C)(C)C)c1O
inactive: [1] | [2] | [3] | [4]

COc1ccc(C(=O)c2ccccc2)c(O)c1
inactive: [1] | [2] | [3] | [4]

O=C1CCCCCCCCCCC1
inactive: [1] | [2] | [3] | [4]

Nc1nc(N)nc(-c2ccccc2)n1
inactive: [5] | [6] | [7] | [8] | [9]

COc1ccc(C(=O)/C(Br)=C\C(=O)O)cc1
inactive: [1] | [2] | [4]
active: [3] 16.1 µM and 20 µM

CC(CCC(=O)O)(c1ccc(O)cc1)c1ccc(O)cc1
inactive: [5] | [6] | [7] | [8] | [9]

CCCCCCCCC(CO)CCCCCC (stereo not drawn)
inactive: [1] | [2] | [3] | [4]

CCOC(=O)C1=NN(c2ccc(Cl)cc2Cl)C(C)(C(=O)OCC)C1 (stereo not drawn)
inactive: [1] | [2] | [3] | [4]

Oc1ccccc1Cc1ccccc1O
inactive: [5] | [6] | [7] | [8] | [9]

O=C1CCCCCCCCCCCN1
inactive: [1] | [2] | [3] | [4]

Cc1c(O)cccc1O
inactive: [1] | [2] | [3] | [4]

CCCCCCCCCCCC(=O)N(C)CC(=O)O
inactive: [5] | [6] | [7] | [8] | [9]

C=CC(=O)OCCCCCCCC(C)C
inactive: [1] | [2] | [3] | [4]

c1ccc(Nc2cccc3ccccc23)cc1
inactive: [5] | [7]
active: [5] 12.7 µM | [6] 27.2 µM and 30.3 µM | [8] 17.6 µM and 37 µM | [9] 20 µM

CC(C)C(=O)OCCc1ccccc1
inactive: [5] | [6] | [7] | [8] | [9]
active: [9] 0.522 µM

CCC1(C)C(=O)N(Cl)C(=O)N1Cl (stereo not drawn)
inactive: [1] | [2] | [3] | [4]

CCCCCCCO
inactive: [1] | [2] | [3] | [4]

Fc1ccc(Br)cc1
inactive: [1] | [2] | [3] | [4]

CCOC(=O)/C=C\C(=O)OCC
inactive: [1] | [2] | [3] | [4]

CC=C(C)C=CC=C(C)C
inactive: [1] | [2] | [3] | [4]

CCCCCC1=CCCC1=O
inactive: [1] | [2] | [3] | [4]

CCCC(C)C(=O)OCC (stereo not drawn)
inactive: [5] | [6] | [7] | [8] | [9]

CC/C=C\C/C=C\C/C=C\CCCCCCCC(=O)OC
inactive: [1]
active: [2] 10.4 µM | [3] 36.5 µM | [4] 20 µM
